{"source": "PubChem BioAssay (NCI)", "key": {"[1]": {"test": "NCI Yeast Anticancer Drug Screen. Data for the rad52 strain (AID 147);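 note: 0% = growth of vehicle-treated control cultures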", "conditions": "S. cerevisiae rad52 mutant growth inhibition, active compounds read high", "in_short": "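DNA repair-defective yeast; compound exposure; growth scored against vehicle controls.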"}, "[2]": {"test": "NCI Yeast Anticancer Drug Screen. Data for the wt1 strain (AID 149);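 note: 0% = growth of vehicle-treated wt1 cultures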", "conditions": "S. cerevisiae wt1 strain (SPY 50644) growth inhibition, active compounds read high", "in_short": "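The wt1 strain was treated with compounds, and growth was compared with vehicle-treated cultures to give inhibition.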"}, "[3]": {"test": "NCI Yeast Anticancer Drug Screen. Data for the rad50EPP+ strain (AID 151);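 note: 0% = growth of vehicle-treated control cultures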", "conditions": "S. cerevisiae rad50 mutant strain, active compounds read high", "in_short": "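rad50EPP+ yeast treated with test compounds. Readout: growth vs vehicle control.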"}, "[4]": {"test": "NCI Yeast Anticancer Drug Screen. Data for the rad50 strain (AID 155);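 note: 0% = growth of vehicle-only cultures of the same strain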", "conditions": "S. cerevisiae rad50 strain growth inhibition, active compounds read high", "in_short": "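Cells are treated with compound, grown, and their growth is then scored against vehicle-only cultures of the same repair-deficient yeast strain.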"}, "[5]": {"test": "NCI Yeast Anticancer Drug Screen. Data for the mec2-1 strain (AID 157)", "conditions": "S. cerevisiae mec2-1 strain, active compounds read high", "in_short": "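Growth inhibition is read against vehicle-treated controls after compound exposure of the mec2-1 yeast strain, which is defective in DNA damage repair or cell cycle control.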"}, "[6]": {"test": "NCI Yeast Anticancer Drug Screen. Data for the rad14 strain (AID 159);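 note: 0% = growth of vehicle-treated control cultures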", "conditions": "S. cerevisiae rad14 strain growth inhibition, active compounds read high", "in_short": "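Readout: yeast growth inhibition, referenced to vehicle-only cultures. Strain bears a defined alteration in DNA damage repair.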"}, "[7]": {"test": "NCI Yeast Anticancer Drug Screen. Data for the sgs1 mgt1 strain (AID 161);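 note: 0% = growth of cultures given vehicle only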", "conditions": "S. cerevisiae sgs1 mgt1 strain, active compounds read high", "in_short": "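Compounds are added to genetically altered yeast, and growth is compared with cultures given vehicle alone to give percent inhibition.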"}, "[8]": {"test": "NCI Yeast Anticancer Drug Screen. Data for the CLN2oe strain (AID 163);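 note: 0% = growth of vehicle-only control cultures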", "conditions": "S. cerevisiae CLN2oe strain, active compounds read high", "in_short": "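Compound-treated yeast; growth vs vehicle ctrl = % inhibition. Genetically altered strain (cell-cycle control).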"}, "[9]": {"test": "NCI Yeast Anticancer Drug Screen. Data for the cln2 rad14 strain (AID 165);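 note: 0% = growth equal to vehicle treated cultures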", "conditions": "S. cerevisiae cln2 rad14 strain, active compounds read high", "in_short": "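Growth inhibition, relative to vehicle-treated controls, is the read-out. The test organism is a yeast strain with defined genetic alterations, cln2 rad14.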"}, "[10]": {"test": "NCI Yeast Anticancer Drug Screen. Data for the bub3 strain (AID 167)", "conditions": "S. cerevisiae bub3 mutant strain, active compounds read high", "in_short": "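Part of a panel of yeast mutants defective in DNA damage repair or cell cycle regulation. Each strain is grown with compound, and inhibition is calculated relative to solvent-treated cultures.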"}, "[11]": {"test": "NCI Yeast Anticancer Drug Screen. Data for the wt2 strain (AID 169);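 note: 0% = growth of vehicle-treated yeast cultures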", "conditions": "S. cerevisiae wt2 strain growth inhibition, active compounds read high", "in_short": "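Compound exposure of yeast; growth compared with vehicle controls; inhibition reported.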"}, "[12]": {"test": "NCI Yeast Anticancer Drug Screen. Data for the mlh1 strain (AID 171);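 note: 0% = growth of vehicle-treated control cultures of the same strain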", "conditions": "S. cerevisiae mlh1 strain growth inhibition, active compounds read high", "in_short": "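Compounds are applied to a genetically altered yeast strain, and its growth is compared with that of vehicle-treated cultures to give percent inhibition.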"}, "[13]": {"test": "NCI Yeast Anticancer Drug Screen. Data for the sgs1 strain (AID 173);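 note: 0% = growth of vehicle-only control cultures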", "conditions": "S. cerevisiae sgs1 mutant, active compounds read high", "in_short": "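Compounds applied to genetically altered yeast; growth compared with vehicle-treated cultures to give % inhibition.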"}, "[14]": {"test": "NCI Yeast Anticancer Drug Screen. Data for the mlh1 rad18 strain (AID 175)", "conditions": "S. cerevisiae mlh1 rad18 strain growth inhibition, active compounds read high", "in_short": "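Cells of a genetically altered yeast strain, deficient in DNA damage repair, were treated with compound. Their growth was then compared with that of vehicle-treated cultures to give inhibition.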"}, "[15]": {"test": "NCI Yeast Anticancer Drug Screen. Data for the rad18 strain (AID 177)", "conditions": "S. cerevisiae rad18 mutant growth inhibition, active compounds read high", "in_short": "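Compounds are applied to a repair-deficient yeast strain, and growth is compared with that of vehicle-treated cultures to give percent inhibition.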"}, "[16]": {"conditions": "at 5.0 µM (retest, dose inferred, filed as 0.5)"}, "[17]": {"conditions": "at 50.0 µM (retest, dose inferred, filed as 5.0)"}}, "note": "Compounds without any hit were thinned out: in the full panel of roughly 79,000, 15% have a hit. A number with no mark means an inactive call. Active and inactive are the calls of the source. Cut-off read from the data, not from the text of the source: active = growth inhibition above about 70%; inactive = the rest.", "data": [{"smiles": "c1ccc(N=c2nc(N3CCOCC3)ss2)cc1", "values": [{"measurement": "growth inhibition", "setting": "[1]; at 1.2 µM", "result": -3, "unit": "%"}, {"measurement": "growth inhibition", "setting": "[1]; at 3.7 µM", "result": 3, "unit": "%"}, {"measurement": "growth inhibition", "setting": "[1]; at 11.0 µM", "result": 27, "unit": "%"}, {"measurement": "growth inhibition", "setting": "[1]; at 33.0 µM", "result": "98% (active)"}, {"measurement": "growth inhibition", "setting": "[1]; at 100.0 µM", "result": "99% (active)"}, {"measurement": "growth inhibition", "setting": "[2]; at 1.2 µM", "result": -3, "unit": "%"}, {"measurement": "growth inhibition", "setting": "[2]; at 3.7 µM", "result": 4, "unit": "%"}, {"measurement": "growth inhibition", "setting": "[2]; at 11.0 µM", "result": 15, "unit": "%"}, {"measurement": "growth inhibition", "setting": "[2]; at 33.0 µM", "result": "98% (active)"}, {"measurement": "growth inhibition", "setting": "[2]; at 100.0 µM", "result": "98% (active)"}, {"measurement": "growth inhibition", "setting": "[3]; at 1.2 µM", "result": -5, "unit": "%"}, {"measurement": "growth inhibition", "setting": "[3]; at 3.7 µM", "result": 2, "unit": "%"}, {"measurement": "growth inhibition", "setting": "[3]; at 11.0 µM", "result": 19, "unit": "%"}, {"measurement": "growth inhibition", "setting": "[3]; at 33.0 µM", "result": 56, "unit": "%"}, {"measurement": "growth inhibition", "setting": "[3]; at 100.0 µM", "result": "99% (active)"}, {"measurement": "growth inhibition", "setting": "[4]; at 1.2 µM", "result": -6, "unit": "%"}, {"measurement": "growth inhibition", "setting": "[4]; at 3.7 µM", "result": 6, "unit": "%"}, {"measurement": "growth inhibition", "setting": "[4]; [16]", "result": 19, "unit": "%"}, {"measurement": "growth inhibition", "setting": "[4]; at 11.0 µM", "result": 51, "unit": "%"}, {"measurement": "growth inhibition", "setting": "[4]; at 33.0 µM", "result": "99% (active)"}, {"measurement": "growth inhibition", "setting": "[4]; [17]", "result": "99% (active)"}, {"measurement": "growth inhibition", "setting": "[4]; at 50.0 µM", "result": "98.6% (active)"}, {"measurement": "growth inhibition", "setting": "[4]; at 100.0 µM", "result": "99% (active)"}, {"measurement": "growth inhibition", "setting": "[5]; at 1.2 µM", "result": -4, "unit": "%"}, {"measurement": "growth inhibition", "setting": "[5]; at 3.7 µM", "result": 7, "unit": "%"}, {"measurement": "growth inhibition", "setting": "[5]; [16]", "result": 14, "unit": "%"}, {"measurement": "growth inhibition", "setting": "[5]; at 11.0 µM", "result": 37, "unit": "%"}, {"measurement": "growth inhibition", "setting": "[5]; at 33.0 µM", "result": "99% (active)"}, {"measurement": "growth inhibition", "setting": "[5]; [17]", "result": "100% (active)"}, {"measurement": "growth inhibition", "setting": "[5]; at 50.0 µM", "result": "99.7% (active)"}, {"measurement": "growth inhibition", "setting": "[5]; at 100.0 µM", "result": "99% (active)"}, {"measurement": "growth inhibition", "setting": "[6]; at 1.2 µM", "result": -3, "unit": "%"}, {"measurement": "growth inhibition", "setting": "[6]; at 3.7 µM", "result": 13, "unit": "%"}, {"measurement": "growth inhibition", "setting": "[6]; at 11.0 µM", "result": 61, "unit": "%"}, {"measurement": "growth inhibition", "setting": "[6]; at 33.0 µM", "result": "99% (active)"}, {"measurement": "growth inhibition", "setting": "[6]; at 100.0 µM", "result": "99% (active)"}, {"measurement": "growth inhibition", "setting": "[7]; [16]", "result": 58, "unit": "%"}, {"measurement": "growth inhibition", "setting": "[7]; [17]", "result": "100% (active)"}, {"measurement": "growth inhibition", "setting": "[7]; at 50.0 µM", "result": "98.7% (active)"}, {"measurement": "growth inhibition", "setting": "[8]; at 1.2 µM", "result": -11, "unit": "%"}, {"measurement": "growth inhibition", "setting": "[8]; at 3.7 µM", "result": -13, "unit": "%"}, {"measurement": "growth inhibition", "setting": "[8]; at 11.0 µM", "result": 3, "unit": "%"}, {"measurement": "growth inhibition", "setting": "[8]; at 33.0 µM", "result": "87% (active)"}, {"measurement": "growth inhibition", "setting": "[8]; at 100.0 µM", "result": "98% (active)"}, {"measurement": "growth inhibition", "setting": "[9]; [16]", "result": -5, "unit": "%"}, {"measurement": "growth inhibition", "setting": "[9]; [17]", "result": "99% (active)"}, {"measurement": "growth inhibition", "setting": "[9]; at 50.0 µM", "result": "93.4% (active)"}, {"measurement": "growth inhibition", "setting": "[10]; at 1.2 µM", "result": -5, "unit": "%"}, {"measurement": "growth inhibition", "setting": "[10]; at 3.7 µM", "result": 5, "unit": "%"}, {"measurement": "growth inhibition", "setting": "[10]; [16]", "result": 8, "unit": "%"}, {"measurement": "growth inhibition", "setting": "[10]; at 11.0 µM", "result": 56, "unit": "%"}, {"measurement": "growth inhibition", "setting": "[10]; at 33.0 µM", "result": "99% (active)"}, {"measurement": "growth inhibition", "setting": "[10]; [17]", "result": "99% (active)"}, {"measurement": "growth inhibition", "setting": "[10]; at 50.0 µM", "result": "99.3% (active)"}, {"measurement": "growth inhibition", "setting": "[10]; at 100.0 µM", "result": "99% (active)"}, {"measurement": "growth inhibition", "setting": "[11]; at 1.2 µM", "result": -1, "unit": "%"}, {"measurement": "growth inhibition", "setting": "[11]; at 3.7 µM", "result": 18, "unit": "%"}, {"measurement": "growth inhibition", "setting": "[11]; at 11.0 µM", "result": 53, "unit": "%"}, {"measurement": "growth inhibition", "setting": "[11]; at 33.0 µM", "result": "98% (active)"}, {"measurement": "growth inhibition", "setting": "[11]; at 100.0 µM", "result": "99% (active)"}, {"measurement": "growth inhibition", "setting": "[12]; at 1.2 µM", "result": -1, "unit": "%"}, {"measurement": "growth inhibition", "setting": "[12]; at 3.7 µM", "result": 14, "unit": "%"}, {"measurement": "growth inhibition", "setting": "[12]; at 11.0 µM", "result": "73% (active)"}, {"measurement": "growth inhibition", "setting": "[12]; at 33.0 µM", "result": "99% (active)"}, {"measurement": "growth inhibition", "setting": "[12]; at 100.0 µM", "result": "99% (active)"}, {"measurement": "growth inhibition", "setting": "[13]; at 1.2 µM", "result": 7, "unit": "%"}, {"measurement": "growth inhibition", "setting": "[13]; at 3.7 µM", "result": 37, "unit": "%"}, {"measurement": "growth inhibition", "setting": "[13]; at 11.0 µM", "result": "87% (active)"}, {"measurement": "growth inhibition", "setting": "[13]; at 33.0 µM", "result": "99% (active)"}, {"measurement": "growth inhibition", "setting": "[13]; at 100.0 µM", "result": "99% (active)"}, {"measurement": "growth inhibition", "setting": "[14]; [16]", "result": 26, "unit": "%"}, {"measurement": "growth inhibition", "setting": "[14]; [17]", "result": "98% (active)"}, {"measurement": "growth inhibition", "setting": "[14]; at 50.0 µM", "result": "98.4% (active)"}, {"measurement": "growth inhibition", "setting": "[15]; at 1.2 µM", "result": 0, "unit": "%"}, {"measurement": "growth inhibition", "setting": "[15]; at 3.7 µM", "result": 18, "unit": "%"}, {"measurement": "growth inhibition", "setting": "[15]; at 11.0 µM", "result": 64, "unit": "%"}, {"measurement": "growth inhibition", "setting": "[15]; at 33.0 µM", "result": "99% (active)"}, {"measurement": "growth inhibition", "setting": "[15]; at 100.0 µM", "result": "94% (active)"}]}]}
